About 1,500 (65%) of roughly 2,300 compounds were called active. The set was probably picked from earlier hits. The list shows a part of the results. Potency and affinity values are given separately. A number with no mark means an inactive call. The rule behind the calls is not given here.

The test is described as follows: replicating M. tuberculosis growth inhibition, dose response, non-replicating M. tuberculosis project, H37Rv (AID 492952).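 Note: Mycobacterium tuberculosis grown in culture; growth inhibition read after a week of incubation; 0% = bacteria alone untreated and 100% = bacteria with high antibiotic.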 As to conditions: series mostly up to 50 µM; inhibition: at the top concentration.
Consider `Cc1ccc(C(=O)N/N=C/C=C/c2ccccc2)cc1`, for which the “inhibition” value was 19.8%. Turning to `CCc1ccc(N=CC2=C(O)CC(c3ccco3)CC2=O)cc1` (stereo unspecified), the “inhibition” value was 3%. Turning to `CC(=O)N(c1nnc(-c2ccc(C)cc2)s1)C1CCCC1`, the “inhibition” value is 20.1%. To `O=C(NCCC1=CCCCC1)c1ccc(F)cc1` belongs -3.67%; to `O=C(NCCC1=CCCCC1)c1ccc(Br)o1`, -0.64%. Then `COc1ccccc1-c1nnc(-c2ccc(C)cc2)o1`, with 7.38%; and `COc1ccccc1-c1cc(SC)c(C#N)c(=O)o1`, with -0.91%; and `O=C(COC(=O)c1cccc(C(F)(F)F)c1)NCc1ccccc1`, with -2.81%. With `FC(F)(F)c1ccc(NCCc2ccccc2)nc1`, the “inhibition” value is -0.21%. Then `CCOC(=O)Cc1csc(NC(=O)COc2ccc3c(c2)CCC3)n1`, with 0.53%; and `O=C(CNC(=O)c1ccc(Br)cc1)c1ccc(Br)cc1`, with 23.6%. Turning to `Nc1nnc(SCCCC(=O)c2ccc(Br)cc2)s1`, the “inhibition” value is 5.18%.

For the molecule `Cc1ccc(C(=O)N/N=C\c2ccc[nH]2)cn1`, the “inhibition” value was -5.12%.

As to `Cc1cccc(C)c1NC(=O)c1sc(N)nc1-c1ccccc1`, the “inhibition” value is -4.98%. To `COc1cccc(/C=N/N2C(=O)CSC2=S)c1O` belongs -2.68%. With `O=C(N/N=C\c1ccco1)c1cncc(Br)c1`, the “inhibition” value is 16.6%. To `Cc1ccc(C(=O)c2cncc(Br)c2)cc1` belongs -7.1%; to `Nn1c(SCCOc2ccc(Cl)cc2)nnc1-c1cccnc1`, -2.3%; to `CSCCC(=O)N1CCCC(N2CCN(c3cccc(C(F)(F)F)c3)CC2)C1` (stereo unspecified), 4.08%. To `CCCNC(=O)c1ccc(COc2ccc(C)cc2)o1` belongs 1.85%. To `COC(=O)c1ccc(CO/N=C/c2ccc(OC)cc2)o1` belongs 4.34%; to `Cc1cccc2c(CC(=O)O)noc12`, 1.24%.

For `O=C(NNc1ccc([N+](=O)[O-])cc1)c1ccccc1Cl`, the “inhibition” value was 3.86%. Regarding `CC1(C)CC(=O)c2cc(C(=O)NNc3ccccc3)c(=O)n(-c3ccccc3)c2C1`, the “inhibition” value was 14.9%.

As to `Clc1ccc2c(N3CCCC3)ccnc2c1`, the “inhibition” value was -0.83%. `Cc1ccc(O)c(C(=O)c2cc(C#N)c(=O)n(-c3nccs3)c2)c1`: the “inhibition” value is 4.6%. Consider `Cn1c(=O)c2c(=O)cc(NNC(=O)CC#N)[nH]c2n(C)c1=O`, for which the “inhibition” value is 3.96%. Then `Cc1ccc(/C=C2\SC(=S)N(C3CCS(=O)(=O)C3)C2=O)o1` (stereo unspecified), with -0.18%; and `Cc1ccsc1C(=O)OCC(=O)NCCC1=CCCCC1`, with 2.87%.

For the molecule `O=C(COC(=O)c1cccs1)NCCC1=CCCCC1`, the “inhibition” value is 1.34%. `O=C(c1ccc(Cl)cc1)c1nnc(-c2ccncc2)o1`: the “inhibition” value is -4.56%. To `O=C(Nc1nnc(-c2ccc(Cl)cc2)o1)c1cccc(N2C(=O)CCC2=O)c1` belongs -1.86%; to `Cc1ccc(N=N/C(=C\O)C(=O)c2ccncc2)cc1`, 3.09%. Consider `FC(F)(F)c1ccc(-c2nnc(-c3cccnc3)o2)cc1`, for which the “inhibition” value was 5.31%. Then `CC1(c2nnc(-c3ccccc3)o2)CC(c2ccc(Cl)cc2)=NO1` (stereo unspecified), with -7%. Then `CC1=NN(C(=O)COc2ccccc2)C(O)(c2ccccc2)C1` (stereo unspecified), with 2.02%; and `CCOc1ccc(CC(=O)N2N=C(C)CC2(O)C(F)(F)F)cc1` (stereo unspecified), with -10.6%; and `Nc1nonc1C(=O)NCCN=Cc1cc(Cc2ccccc2)cc(Br)c1O`, with -2.49%.

For `Cc1nn(C)cc1/C=N/NC(=O)c1sc2ccccc2c1Cl`, the “inhibition” value is 2.4%. For the molecule `Cc1cc(C(=O)N/N=C/C=C/c2ccccc2)c(C)o1`, the “inhibition” value was 1.97%.

In the case of `Cc1occc1C(=O)N/N=C/c1ccc[nH]1`, the “inhibition” value is 4.32%.

Consider `O=C1/C(=C/c2ccco2)CCC1C1CCCC1` (stereo unspecified), for which the “inhibition” value was -2.45%. Then `Cc1cccc2nc(-c3cccnc3)c(NCCC(C)C)n12`, with 5.38%; and `CC1=NN(C(=O)c2ccc(C)o2)C(O)(c2ccccc2)C1` (stereo unspecified), with 20.8%; and `Cc1ccc2nc3c(c(N)c2c1)CCN3c1ccccc1`, with 11.9%. Then `CCc1ccc(OCC(=O)c2c(O)c3ccccc3oc2=O)cc1`, with 4.28%. Turning to `O=C(CCC1CCCCC1)NCc1cccs1`, the “inhibition” value is 4.16%. Then `C=CCN=C1SC(CC)C(=O)N1S(=O)(=O)c1ccc(C)cc1` (stereo unspecified), with -2.98%; and `COc1ccc(CN=C2NN=C(c3ccc(Cl)cc3)CS2)cc1`, with 0.54%. With `O=C(O)c1ccc(CN2C(=O)CSC2=S)cc1`, the “inhibition” value is 10.6%. Regarding `c1ccc(Cn2c(SCCN3CCOCC3)nnc2-c2cccnc2)cc1`, the “inhibition” value is 1.98%.

With `CN(C)CCN1C(=O)c2oc3ccccc3c(=O)c2C1c1cccc(Br)c1` (stereo unspecified), the “inhibition” value is -0.37%. To `CC12CC3CC(C)(C1)CC(C(=O)N1CCCC1)(C3)C2` belongs 0.71%. `Cc1ccc(NC(=O)CNc2ccc(OC(C)C)cc2)cc1`: the “inhibition” value was -2.71%.

For the molecule `Cc1ccc(NC(=O)COc2ccccc2)cc1Cl`, the “inhibition” value is 20.7%. Then `CNCc1ccccc1Sc1cc(O)ccc1O`, with 15.4%; and `CC1(C)CC(=O)C2=C(C1)OC(N)=C(C#N)C2C#Cc1ccccc1` (stereo unspecified), with -5.98%. Take `CCOC(=O)Cc1ccc(NCc2ccc(Cl)cc2)cc1`: the “inhibition” value is -6.08%. `CC1=NN(C(=O)COc2ccccc2C)C(O)(c2ccc(Cl)cc2)C1` (stereo unspecified): the “inhibition” value was 1.65%. Then `Cc1ccccc1OCCC(=O)OCC(=O)NNC(=O)c1cccs1`, with -2.54%; and `CC1=CC(C)(C)Nc2ccc(OC(=O)CN3C(=O)c4ccccc4C3=O)cc21`, with 17.5%; and `Cc1ccc2c(c1)C(=O)C(=O)N2CCCOc1ccccc1`, with 4.43%. Then `N=c1oc2ccccc2cc1C(=O)Nc1ccccc1`, with 3.3%; and `c1ccc(OCc2nnc3sc(-c4cccs4)nn23)cc1`, with -2.99%; and `O=c1[nH][nH]c(-c2ccccc2O)c1C(C[N+](=O)[O-])c1cccc(Cl)c1` (stereo unspecified), with -6.66%. To `Clc1ccc(OC2CCN(Cc3nc(CC4CC4)no3)CC2)cc1` belongs 1.15%; to `CCOc1ccc(OCC(=O)OCc2cc(=O)n3cc(Br)ccc3n2)cc1`, 4.47%.

For `CCOC(=O)Cn1nc(/C=C/c2ccccc2)ccc1=O`, the “inhibition” value was 2.31%. To `O=C(CNC(=O)c1ccccc1)OC1CCCCC1` belongs -2.69%; to `COc1ccc(-c2nnn(Cc3ccccc3)n2)cc1`, 0.99%.

For the molecule `O=C1CC(Sc2ncccn2)C(=O)N1c1ccccc1C(F)(F)F` (stereo unspecified), the “inhibition” value was -2.38%.

As a reminder, the inhibition is the change of the read-out against control, counted positive when it falls.

Values taken from PubChem BioAssay AID492952 (Southern Research Specialized Biocontainment Screening …, 2010).
